From the supplement of paper PMC3545927
The list shows a part of the results. No count for the full screen is at hand.

Biological target: furin, P09958
Assay: furin cleavage Z-score vs untreated control; higher = more cleavage, active = 3.5 or more, inactive = 1 or less, 8 variable residues between constant flanks
Summary of the method: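 Read counts from sequencing released DNA gave abundance for each bead-bound 8-mer peptide–cDNA fusion cut by purified furin over 7.5, 15 or 30 min. The cleavage Z-score compares log counts with furin-free reactions after lowess adjustment and median absolute deviation scaling.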
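Further: purified furin at 1:10 enzyme:substrate in 50 mM HEPES pH 7.5.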

Sequence of furin, P09958 (P09958 whole entry): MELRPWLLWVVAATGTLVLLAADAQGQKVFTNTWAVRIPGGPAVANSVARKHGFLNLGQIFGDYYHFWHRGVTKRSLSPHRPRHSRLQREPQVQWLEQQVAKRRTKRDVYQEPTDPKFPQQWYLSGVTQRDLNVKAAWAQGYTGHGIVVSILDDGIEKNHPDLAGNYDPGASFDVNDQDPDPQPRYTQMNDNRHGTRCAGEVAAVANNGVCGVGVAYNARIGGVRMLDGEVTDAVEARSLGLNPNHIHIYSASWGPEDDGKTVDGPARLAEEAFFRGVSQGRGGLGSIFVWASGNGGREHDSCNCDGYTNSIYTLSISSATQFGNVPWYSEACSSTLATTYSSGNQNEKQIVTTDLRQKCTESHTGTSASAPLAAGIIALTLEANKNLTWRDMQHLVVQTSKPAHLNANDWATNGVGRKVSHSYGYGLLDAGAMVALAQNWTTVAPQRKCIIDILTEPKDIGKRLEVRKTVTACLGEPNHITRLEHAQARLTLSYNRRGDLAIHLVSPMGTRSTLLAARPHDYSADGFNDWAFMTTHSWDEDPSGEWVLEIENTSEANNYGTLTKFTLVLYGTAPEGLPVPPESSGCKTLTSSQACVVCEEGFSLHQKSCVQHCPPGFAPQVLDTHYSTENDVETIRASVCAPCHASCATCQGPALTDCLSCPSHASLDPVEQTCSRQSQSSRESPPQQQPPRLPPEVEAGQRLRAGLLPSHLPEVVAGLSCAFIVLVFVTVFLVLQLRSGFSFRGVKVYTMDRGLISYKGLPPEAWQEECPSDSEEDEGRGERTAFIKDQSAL

| Sequence | furin cleavage Z-score (7.5 min) | furin cleavage Z-score (15 min) | furin cleavage Z-score (30 min) |
| --- | --- | --- | --- |
| CAVVCISMSYAGNASASA [HC85] | -1.62 (inactive) | -2.02 (inactive) | -0.461 (inactive) |
| CAEPHRARRGAGNASASA [FS-1451] | 5.81 (active) | 5.59 (active) | 6.2 (active) |
| CAQRRRARRGAGNASASA [FS-850] | 2.4 | 2.13 | 0.325 (inactive) |
| CARGCRARRGAGNASASA [FS-1060] | 3.97 (active) | 3.87 (active) | 2.93 |
| CAQTPCSAHLAGNASASA [HC2482] | -0.0432 (inactive) | 0.702 (inactive) | 2.39 |
| CASTPCSAHKAGNASASA [HC2574] | -0.715 (inactive) | 0.189 (inactive) | -1.56 (inactive) |
| CATSRSACQRAGNASASA [HC1391] | 0.0948 (inactive) | 0.314 (inactive) | 0.239 (inactive) |
| CAREGRDGPKAGNASASA [FS-2003] | 0.305 (inactive) | -0.0392 (inactive) | -2.05 (inactive) |
| CARFKRKDRMAGNASASA [FS-2553] | 4.28 (active) | 3.52 (active) | 4.13 (active) |
| CARPGRKDRRAGNASASA [FS-1067] | 0.778 (inactive) | 1.1 | 0.538 (inactive) |
| CARKKRKSPKAGNASASA [FS-2268] | 0.83 (inactive) | 2.91 | 2.06 |
| CARSKRIAGKAGNASASA [FS-2811] | 0.535 (inactive) | -0.714 (inactive) | 0.638 (inactive) |
| CARICRDIPKAGNASASA [FS-2029] | 3.76 (active) | 5.68 (active) | 4.88 (active) |
| CARFKRAAGKAGNASASA [FS-2259] | 11.2 (active) | 12.2 (active) | 9.21 (active) |
| CATTKRDAGKAGNASASA [FS-2474] | -0.152 (inactive) | -0.387 (inactive) | 0.96 (inactive) |
| CARFKRKLPKAGNASASA [FS-1948] | 0.844 (inactive) | 1.94 | 3.55 (active) |
| CAVRVCEKMAAGNASASA [HC1454] | -0.509 (inactive) | -1.63 (inactive) | -0.874 (inactive) |
| CAVVCCSMSLAGNASASA [HC2085] | -0.7 (inactive) | -0.0853 (inactive) | 0.456 (inactive) |
| CAACNWTRGEAGNASASA [HC482] | 0.0668 (inactive) | 0.0745 (inactive) | -0.647 (inactive) |
| CATTPYSGSWAGNASASA [HC57] | -0.402 (inactive) | -1.77 (inactive) | -1.07 (inactive) |
| CAVVCCSMSEAGNASASA [HC2092] | 0.169 (inactive) | -0.137 (inactive) | 0.14 (inactive) |
| CAGKLPATQLAGNASASA [HC286] | -0.891 (inactive) | 0.888 (inactive) | -0.728 (inactive) |
| CARAQRSPQQAGNASASA [FS-2129] | -0.476 (inactive) | 0.539 (inactive) | 1.62 |

| Sequence | furin cleavage Z-score (7.5 min) | furin cleavage Z-score (15 min) | furin cleavage Z-score (30 min) |
| --- | --- | --- | --- |
| CARSNRFSWMAGNASASA [FS-3088] | 1.34 | 0.175 (inactive) | 0.252 (inactive) |
| CARSWRLACEAGNASASA [FS-2610] | -1.13 (inactive) | -1.31 (inactive) | -0.906 (inactive) |
| CARFKRAIFQAGNASASA [FS-3154] | 3.12 | 6.07 (active) | 9.35 (active) |
| CARFKRDPNQAGNASASA [FS-1891] | 5.07 (active) | 6.2 (active) | 6.47 (active) |
| CARFKRLADMAGNASASA [FS-2489] | 2.25 | 3.3 | 4.96 (active) |
| CAQEKRSVFQAGNASASA [FS-2249] | -0.752 (inactive) | 1.01 | 0.632 (inactive) |
| CARFKKLADMAGNASASA [FS-2414] | -1 (inactive) | -2.01 (inactive) | 0.965 (inactive) |
| CATFDRLQVLAGNASASA [HC1397] | -1.63 (inactive) | -1.93 (inactive) | -0.453 (inactive) |
| CARFERAIGPAGNASASA [FS-2662] | 1.09 | 0.675 (inactive) | 1.32 |
| CALTGRDKNQAGNASASA [HC684] | -0.69 (inactive) | -0.684 (inactive) | -0.181 (inactive) |
| CARFKRLACMAGNASASA [FS-2488] | 1.67 | 1.17 | 4.11 (active) |
| CAPLTDFDQGAGNASASA [HC391] | -0.36 (inactive) | -0.0198 (inactive) | -2.39 (inactive) |
| CAVLAGIAYFAGNASASA [HC338] | -0.161 (inactive) | 0.738 (inactive) | -0.272 (inactive) |
| CAEHTTPCSGAGNASASA [HC1975] | -1.73 (inactive) | -1.12 (inactive) | 0.179 (inactive) |
| CATYPCSGSWAGNASASA [HC1849] | -0.56 (inactive) | -0.736 (inactive) | -0.826 (inactive) |
| CARYRRHGTHAGNASASA [FS-1942] | 3.5 | 5.79 (active) | 6.5 (active) |
| CARYRRVAEGAGNASASA [FS-1980] | 3.4 | 4.71 (active) | 4.58 (active) |
| CARLRRLAEGAGNASASA [FS-2715] | -0.759 (inactive) | -0.389 (inactive) | -0.211 (inactive) |
| CARPWRPAEGAGNASASA [FS-2442] | -1.33 (inactive) | -0.417 (inactive) | 0.551 (inactive) |
| CARYRRWMKNAGNASASA [FS-2321] | -1.37 (inactive) | -0.188 (inactive) | 2.73 |
| CARYRRVITVAGNASASA [FS-1844] | -0.325 (inactive) | -0.579 (inactive) | 0.939 (inactive) |
| CARYRRGFIHAGNASASA [FS-1810] | 1.59 | 3.75 (active) | 4.82 (active) |
